The values that follow come from PubChem BioAssay.

Results filed as inconclusive are left out. The source made the active and inactive calls.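 How the source made its calls, unless noted: active means growth inhibition above 25% in both replicates, a cutoff set 3 SD above the mean; inconclusive means above 25% in only one replicate; inactive means the rest.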

A word on the viability: it is a read-out of living cells in per cent, often relative to untreated cells. As a reminder, the inhibition is the drop in the measured response relative to a control, in per cent.

The nature of test [1]: HUVEC growth inhibition – cell-based, human, primary screen (AID 575;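 active means viability at or below 30% in both replicate assays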;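 further: 100% = median of untreated cell wells with 0.1% DMSO on each plate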). Conditions: HUVEC proliferation, CellTiter-Glo luminescence, 72 h; at 10 µM; stronger effect = lower value. A general note: In ATP-based viability assays light output follows the ATP content of the culture.
The nature of test [2]: growth inhibitors of H69AR lung tumor, primary screen, human, duplicate replicates (AID 580;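 active means viability at or under a set limit in both replicates, limit being median viability minus 3 SD, cut at about 48% in these data, passing the limit was not always enough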;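 further: 100% = mean luminescence of untreated wells and 0% = no signal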). Conditions: H69AR lung tumor cells viability, ATP luminescence, 72 h; at 10 µM; stronger effect = lower value.
Test [3] can be described thus: reversal of MRP1-mediated doxorubicin resistance, pilot screen, H69AR cells, doxorubicin co-treatment (AID 601;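 active means viability loss from added drug above about 55%, and viability with drug at most 40%, in both replicates, limit read from the data, passing the limit was not always enough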). Conditions: CellTiter-Glo, 72 h, at 10 µM; for differential viability (reversal): stronger effect = higher value.
The nature of test [4]: 384-well plate pilot, post-Golgi transport modulator project, inhibition of yeast transport mutant growth (AID 636; in the data active means inhibition above about 31%). Conditions: absorbance 615 nm, about 18 h, stronger effect = higher value.
A short description of test [5]: growth suppression of yeast trafficking mutant, preliminary HTS, modulators of trafficking downstream of Golgi apparatus project, 1536-format plate, OD 615 nm (AID 637; in the data active means inhibition above about 30%). Conditions: yeast transport mutant growth, absorbance 615 nm, 18 h; stronger effect = higher value.
Test [6] in a line: OD615 S. cerevisiae growth inhibition, permissive medium, pilot counter-assay, permissive growth control for S. cerevisiae lifespan shortening project (AID 705). Conditions: OD615, 24 h, at 10 µM, stronger effect = higher value.
Test [7] is described as follows: Restrictive medium S. cerevisiae growth inhibition, OD615, pilot screen of yeast lifespan reduction project, restrictive growth control (AID 706;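 active means growth inhibition above a set limit, 3 SD over mean compound inhibition, in both replicates, cut at about 43% in these data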;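 further: modified DeaD lifespan yeast strain shifted to restrictive glucose medium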). Conditions: OD615, 48 h, at 10 µM, stronger effect = higher value.
Test [8] in a line: viability gain of MRP-1-high H69AR cells under doxorubicin, pilot screen, MRP-1 activator project, CellTiter-Glo, duplicate (AID 807;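 active means viability increase at or above a cutoff of the median across tested compounds plus 3 SD, cut at about 8.5% in these data, passing the limit was not always enough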;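 further: compound pretreatment 18-22 h then 72 h combined with doxorubicin; 0% = doxorubicin alone and 100% = vehicle without doxorubicin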). Conditions: H69AR viability with doxorubicin, CellTiter-Glo luminescence; at 10 µM; stronger effect = higher value.
Test [9] in a line: growth suppression of beta-catenin knockout HCT116, pilot screen, human colon tumor cells (AID 823;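 active means cell viability at or below a set limit in both duplicate runs, the limit being the all-compound median minus 4 SD, cut at about 23% in these data, passing the limit was not always enough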;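 further: 0% = wells killed by 20 µM Hyamine and 100% = untreated DMSO cell wells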). Conditions: CellTiter-Glo, 60 h, at 10 µM, stronger effect = lower value.
Test [10] can be described thus: growth suppression of PTEN-deleted HCT116, pilot screen, cell-based, HCT116 clonal line, CellTiter-Glo (AID 824;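 active means viability at or below 27.92% in each of two runs, the all-compound median minus 4 SD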;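 further: 0% = 20 µM Hyamine control and 100% = vehicle cell control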). Conditions: 60 h, at 10 µM, stronger effect = lower value.
Test [11] can be described thus: inhibitors of the yeast RAM network, pilot screen, dse1pr::URA3 reporter, 5-FOA selection (AID 869;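 active means inhibition over a set limit, the all-compound mean plus 3 SD, in both replicate runs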;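 further: 0% = DMSO wells with no growth and 100% = 10 µM 1-NA-PP1 with full growth; RAM network block rescues cells from 5-FOA so hits raise OD615 growth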). Conditions: S. cerevisiae dse1pr::URA3 5-FOA growth, OD615, 2 d; at 10 µM; stronger effect = higher value; strain carries analog-sensitive mutant Cbk1 kinase.
Test [12] is described as follows: RAM signaling pathway blockade in yeast – S. cerevisiae, Pdr1DBD-CYC8 efflux-inhibited sensitized strain, primary screen (AID 1298;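 active means RAM network inhibition above 8.4% in each of two replicates, 3 SD over the compound average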;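 further: 0% = DMSO untreated cells without growth and 100% = 10 µM 1-NA-PP1 full growth; higher means more yeast growth rescued from 5-FOA killing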). Conditions: S. cerevisiae cbk1-as DSE1-URA3 strain, 5-FOA growth OD615, 2 d; at 50 µM; stronger effect = higher value.
The mark [13] stands for this setting: H69AR cells + 2 uM doxorubicin, measured here: viability with 2 uM doxorubicin, stronger effect = lower value.
[14] abbreviates: H69AR cells, compound alone cytotoxicity.

As to `COC(=O)C1CCN(C(=O)CSc2nnc(-c3ccncc3)o2)CC1`, the viability in test [1] was 101% (inactive); in test [2] it was 81.8% (inactive); in [3] (setting [13]) it was 89%; in test [3] (setting [14]) it was 81.8%; in test [9], 102% (inactive); in test [10], 102% (inactive). Also, in [3] (H69AR cells + 2 uM doxorubicin), the differential viability (reversal) was -7.18% (inactive). Moreover, the inhibition in test [4] is 1.43% (inactive); in [5] it was 19.1% (inactive); in test [11], 1.91% (inactive). Also, the values for the growth inhibition in test [6] and in [7] were -0.605% (inactive) and -6.21% (inactive), respectively. Further, the viability increase in [8] was 1.44% (inactive). For the same compound, the RAM network inhibition in test [12] is -1.1% (inactive).

In the case of `c1ccc2c(c1)ccc1nnc(-c3ccc4c(c3)OCO4)n12`, the viability in [1] is 98.7% (inactive); in test [2], 96% (inactive); in test [3] (setting [13]), 91.1%; in test [3] (setting [14]), 96%; in test [9], 93.7% (inactive); in test [10], 90.9% (inactive). In addition, the differential viability (reversal) in test [3] (H69AR cells + 2 uM doxorubicin) was 4.88% (inactive). Further, the inhibition in test [4] was -1.82% (inactive); in test [5] it was 3.33% (inactive); in test [11], 1.31% (inactive). The growth inhibition in [6] is -7.74% (inactive); in test [7], 2.03% (inactive). Further, the viability increase in test [8] was -5.23% (inactive). The RAM network inhibition in test [12] is 1.81% (inactive).

For the compound `CCc1cc2c(NCCC(=O)O)ncnc2s1`, the viability is 83.3% (inactive) in test [1]; 97.6% (inactive) in test [2]; 91.7% in test [3] (setting [13]); 97.6% in test [3] (setting [14]); 101% (inactive) in test [9]; 99.6% (inactive) in test [10]. Further, the differential viability (reversal) in test [3] (H69AR cells + 2 uM doxorubicin) was 5.87% (inactive). In addition, the inhibition is -3.51% (inactive) in test [4], -0.48% (inactive) in test [5] and 3.42% (inactive) in test [11]. The figures for the growth inhibition in [6] and in test [7] were -7.78% (inactive) and -13.1% (inactive), respectively. Moreover, the viability increase in test [8] is -1.99% (inactive). In [12], the RAM network inhibition is 2.49% (inactive).

Take `CCCN1CCN(C(=O)c2cn(CC(C)C)c(=O)c3cc(OC)c(OC)cc23)CC1`: the viability was 93.1% (inactive) in test [1]; 78% (inactive) in test [2]; 78.9% in test [3] (setting [13]); 78% in test [3] (setting [14]); 100% (inactive) in test [9]; 88.4% (inactive) in [10]. Also, in test [3] (H69AR cells + 2 uM doxorubicin), the differential viability (reversal) was -0.945% (inactive). Moreover, the inhibition was -4.74% (inactive) in [4], 4.92% (inactive) in test [5] and 2.42% (inactive) in test [11]. For the same compound, the growth inhibition is -19.2% (inactive) in test [6] and -0.27% (inactive) in test [7]. Moreover, the viability increase in [8] was -2.46% (inactive). The RAM network inhibition in test [12] was 2.08% (inactive).

Regarding `Cc1ccc(C)c(N2C(=O)CN=C2Nc2ccccc2Cl)c1`, the viability in test [1] is 80.1% (inactive); in test [2] it was 100% (inactive); in test [3] (setting [13]), 78.6%; in [3] (setting [14]) it was 100%; in test [9], 91.5% (inactive); in [10], 94.4% (inactive). For the same compound, the differential viability (reversal) in [3] (H69AR cells + 2 uM doxorubicin) is 21.3% (inactive). Also, the inhibition in [4] was -1.95% (inactive); in [5], 2.54% (inactive); in test [11], 0.715% (inactive). Moreover, the growth inhibition is -7.25% (inactive) in [6] and -0.67% (inactive) in [7]. Also, the viability increase in test [8] is -0.31% (inactive). Besides, the RAM network inhibition in test [12] is -0.52% (inactive).

Regarding `COC(=O)c1cccc(NC(=O)C2COc3ccccc3O2)c1C` (stereo unspecified), the viability in test [1] was 116% (inactive); in test [2] it was 100% (inactive); in test [3] (setting [13]) it was 91.4%; in [3] (setting [14]), 100%; in test [9] it was 106% (inactive); in test [10], 99% (inactive). Also, in test [3] (H69AR cells + 2 uM doxorubicin), the differential viability (reversal) is 8.78% (inactive). Moreover, the inhibition in test [4] was -1.71% (inactive); in test [5] it was -6.98% (inactive); in [11] it was -0.07% (inactive). Moreover, the values for the growth inhibition in [6] and in test [7] were -14.9% (inactive) and -21.5% (inactive), respectively. The viability increase in test [8] is 0.68% (inactive). For the same compound, the RAM network inhibition in test [12] was 3.78% (inactive).

As for `Cn1ccnc1C(O)c1ccco1` (stereo unspecified), the viability was 101% (inactive) in [1]; 103% (inactive) in test [2]; 89.5% in test [3] (setting [13]); 103% in test [3] (setting [14]); 102% (inactive) in [9]; 103% (inactive) in test [10]. In addition, the differential viability (reversal) in test [3] (H69AR cells + 2 uM doxorubicin) was 13.1% (inactive). The results for the inhibition in test [4], in test [5] and in [11] were -5.39% (inactive), 1.43% (inactive) and 0.74% (inactive), respectively. Also, the growth inhibition was -5.51% (inactive) in test [6] and -3.72% (inactive) in test [7]. Also, the viability increase in test [8] is -0.09% (inactive). For the same compound, the RAM network inhibition in test [12] is 3.14% (inactive).

For the compound `O=C(COC(=O)C1(c2ccccc2F)CCCC1)NC1CCS(=O)(=O)C1` (stereo unspecified), the viability was 118% (inactive) in [1]; 97.2% (inactive) in [2]; 93.9% in test [3] (setting [13]); 97.2% in test [3] (setting [14]); 99.4% (inactive) in [9]; 95.3% (inactive) in test [10]. The differential viability (reversal) in test [3] (H69AR cells + 2 uM doxorubicin) was 3.27% (inactive). The inhibition is -1.69% (inactive) in [4], -2.06% (inactive) in test [5] and 0.035% (inactive) in [11]. For the same compound, the growth inhibition is 5.97% (inactive) in test [6] and 2.54% (inactive) in test [7]. Moreover, in test [8], the viability increase was -0.5% (inactive). Besides, the RAM network inhibition in test [12] was 3.94% (inactive).

In the case of `COc1ccc(C2C(C#N)=C(C)NC3=C2C(=O)CC(C)(C)C3)c(OC)c1` (stereo unspecified), the viability was 88.9% (inactive) in test [1]; 95.3% (inactive) in test [2]; 71.8% in test [3] (setting [13]); 95.3% in [3] (setting [14]); 97.6% (inactive) in test [9]; 91.4% (inactive) in test [10]. Moreover, in test [3] (H69AR cells + 2 uM doxorubicin), the differential viability (reversal) was 23.5% (inactive). Further, the results for the inhibition in [4], in test [5] and in test [11] were -1.3% (inactive), -2.7% (inactive) and 0.825% (inactive), respectively. The growth inhibition is -22.8% (inactive) in [6] and -14.1% (inactive) in test [7]. Further, in test [8], the viability increase was -1.62% (inactive). Moreover, the RAM network inhibition in test [12] is 1.94% (inactive).
